# Data: patent US20200347384, “Screening artificial nucleic acids by particle display” (THE REGENTS OF THE UNIVERSITY OF CALIFORNIA, published 2020)
# Tests used:
# [1] = biological target: T1, HIV-1 reverse transcriptase (HIV RT) (Human immunodeficiency virus, UniProt P03366;P03366 P03366:600-1159,P03366:600-1039); test: MST; two 5' flanking nucleotides deleted; conditions: tags: His-tag (inferred from Ni-NTA immobilisation); XNA; TNA at all positions
# [2] = biological target: T1, HIV-1 reverse transcriptase (HIV RT); test: MST; five 3' flanking nucleotides deleted; conditions: tags: His-tag (inferred from Ni-NTA immobilisation); XNA; TNA at all positions
Sequence,binding signal [1],binding signal [2]
TAGTAAATTGATTTAAAAATTTCATAAATGCTACATAA,~3 fold reduction in affinity,
AATAGTAAATTGATTTAAAAATTTCATAAATGCTA,,~3 fold reduction in affinity
